From PubChem BioAssay (NCATS)
Records with an inconclusive call do not appear. Where a call stands in place of a potency, no number is given. Activity calls are given as the source filed them. Calls come from the whole dose curve; as a rule, active = well fitted cell-killing curve with a large enough effect; inconclusive = small, poorly fitted or top-dose-only effect, or effect the other way; inactive = flat fitted curve, though single readings scatter.

The compounds below were run on Tov112D (assay: Primary qHTS to identify gynecologic anti-cancer compounds using libraries of approved drugs and bioactive compounds (AID 1345084; note: nearly all actives have a fitted effect of over 55% in size)). Conditions: Gynecologic cancer cell panel viability, ATPlite luminescence, 48 h; series mostly up to 57.5 µM.
Outline: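 Cells, 1,000 per well, were allowed to settle for 16 h at 37 C before compound addition. Five concentrations were tested for 48 h, and viability was read by ATPlite luminescence after 15 min at room temperature.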
Potency is the fitted concentration of half-maximal effect.

SMILES	Potency	activity change, negative = cytotoxicity
COc1cc(C(=O)O[C@H]2[C@@H]3C=CO[C@@H](O[C@@H]4O[C@H](CO)[C@@H](O)[C@H](O)[C@H]4O)[C@@H]3[C@@]3(CO)O[C@@H]23)ccc1O	inactive	
COC(=O)N1CCN(C(=O)Cc2ccc(Cl)c(Cl)c2)[C@@H](CN2CCCC2)C1	inactive	
C1=C2CCCN[C@H]2[C@@H]2C[C@H]1[C@H]1CCCCN1C2	inactive	
CN1C(=O)N(c2ccc(C#N)c(C(F)(F)F)c2)C(=O)[C@]1(CO)c1ccccc1	inactive	
CN1C(=O)c2ccccc2NC(=O)C1Cc1ccccc1 (stereo not given)	inactive	
CC(C)C1(OO)C=C2C(=O)CC3C(C)(C(=O)O)CCCC3(C)C2CC1 (stereo not given)	inactive	
N#CC(OC1OC(COC2OC(CO)C(O)C(O)C2O)C(O)C(O)C1O)c1ccccc1 (stereo not given)	inactive	
CC(=O)OC1CC(O)C(C)(C)C2CC(OC(C)=O)C3(C)C(CCC4(C)C(c5ccoc5)C(=O)C5OC543)C12C (stereo not given)	inactive	
C=CC(C)(C)c1[nH]c2cccc3c2c1C[C@@H]1[C@@H]3[C@@H](OC(C)=O)[C@H](C)CN1C	inactive	
COc1ccccc1CN[C@H]1C2CCN(CC2)[C@H]1C(c1ccccc1)c1ccccc1	inactive	
CC1=C2C(=O)C3[C@@H](CC=C4C[C@@H](O)CC[C@@]43C)[C@@H]2CC[C@]12O[C@@H]1C[C@H](C)CN[C@H]1[C@H]2C (stereo not given in full)	inactive	
COc1cc(CCNCc2ccccc2O)c(OC)cc1C#N	inactive	
CO[C@@H]1[C@H](O)[C@@H](O[C@@H]2C[C@H]3CC[C@@H]4C(CC[C@]5(C)[C@@H](C6=CC(=O)OC6)CC[C@]45O)[C@@]3(C)[C@H](O)C2)O[C@H](C)[C@@H]1O[C@@H]1O[C@H](CO)[C@@H](O)[C@H](O)[C@H]1O (stereo not given in full)	100 nM (active)	
CN1C(=O)c2ccccc2NC(=O)[C@]12O[C@@H]2c1ccccc1	inactive	
CC(CCc1ccc(O)cc1)O[C@@H]1O[C@H](CO[C@H]2OC[C@](O)(CO)[C@H]2O)[C@@H](O)[C@H](O)[C@H]1O (stereo not given in full)	inactive	
Cc1c(Cl)cccc1S(=O)(=O)Nc1nc(CC(=O)N2CCN(C)CC2)cs1	inactive	
C/C=C(\C)C(=O)O[C@H]1[C@H](OC(C)=O)[C@]2(CO)[C@H](O)[C@H](O)[C@]3(C)C(=CCC4[C@@]5(C)CC[C@H](O[C@@H]6O[C@H](C(=O)O)[C@@H](O)[C@H](O[C@@H]7OC[C@H](O)[C@H](O[C@@H]8OC[C@H](O)[C@H](O)[C@H]8O)[C@H]7O)[C@H]6O[C@@H]6O[C@H](CO)[C@@H](O)[C@H](O)[C@H]6O)C(C)(C)C5CC[C@]43C)[C@@H]2CC1(C)C (stereo not given in full)		8.32% [at 6.55 µM] (inactive)
C=C(C)[C@H]1O[C@H]2CC[C@@]3(C)[C@@](O)(CC[C@H]4[C@@H]5OC(C)(C)[C@H]6C[C@@H]7C(=C)Cc8c(Cl)cc9[nH]c(c5c9c8[C@@]76O)[C@@]43C)[C@]23O[C@@H]3[C@H]1O	inactive	

SMILES	Potency	activity change, negative = cytotoxicity
CCCCCOc1cc2c(cc1-c1cc(/C=C/C(=O)O)ccc1O)C(C)(C)CCC2(C)C	inactive	
COC1CC(OC2CCC3(C=O)C(CCC4C3CCC3(C)C(C5=CC(=O)OC5)CCC43O)C2)OC(C)C1OC1OC(CO)C(O)C(O)C1O (stereo not given)	100 nM (active)	
COC1C(O)C(OC2CCC3(C=O)C(CCC4C3CCC3(C)C(C5=CC(=O)OC5)CCC43O)C2)OC(C)C1OC1OC(CO)C(O)C(O)C1O (stereo not given)	316 nM (active)	
COC(=O)C1(C)CCC(O)C2(C)c3c(O)cc(C(C)C)cc3C(O)C(OC(C)=O)C12 (stereo not given)	inactive	
N#C[C@@H](O[C@@H]1O[C@H](CO[C@@H]2O[C@H](CO)[C@@H](O)[C@H](O)[C@H]2O)[C@@H](O)[C@H](O)[C@H]1O)c1ccccc1	inactive	
CN(C(=O)Cc1ccccc1)C(CN1CCCC1)c1ccccc1 (stereo not given)	inactive	
C[C@@]1(C(=O)O)CC[C@]2(C)CC[C@]3(C)C4=CC(=O)c5cc(O)c(O)cc5[C@]4(C)CC[C@@]3(C)[C@@H]2C1	inactive	
COC1C(O)C(C)OC(OC2C(CO)O[C@@H](O[C@@H]3CC4CCC5C(CC[C@]6(C)[C@@H](C7=CC(=O)OC7)CC[C@]56O)[C@@]4(C)[C@H](O)C3)C(O)C2O)C1O (stereo not given in full)	501 nM (active)	
C/C=C(\C)C(=O)OC1CC2C(CC=C3CC(OC4CC(OC)C(OC5CC(OC)C(OC6OC(C)C(OC7OC(CO)C(O)C(O)C7O)C(OC)C6O)C(C)O5)C(C)O4)CCC32C)C2(O)CCC(C(C)=O)C12C (stereo not given)		3.97% [at 11.6 µM] (inactive)
COC1CC(=O)C23C(=O)NC(CC(C)C)C2C(C)=C(C)C(OO)C3/C=C(\C)CCC(O)C1O (stereo not given)	inactive	
COC1CC(OC2CCC3(C)C(=CCC4C3CCC3(C)C(C(C)OC5OC(COC6OC(CO)C(O)C(O)C6O)C(O)C(O)C5O)CCC43O)C2)OC(C)C1OC1OC(C)C(O)C(OC)C1O (stereo not given)		-0.166% [at 11.6 µM] (inactive)
CC(=O)OC12C(O)C(C)C3(O)C4C=C(C)C(=O)C4CC(CO)=CC3C1C2(C)C (stereo not given)	inactive	
C[C@]12CC[C@@H](O)C[C@H]1CC[C@@H]1[C@@H]2CC[C@]2(C)C(=O)CC[C@@H]12	inactive	
OC1(c2ccc(Cl)cc2)c2ccccc2C2=NCCN21 (stereo not given)	inactive	
CC12CCC3C(CCC4(O)CC(O)CCC34C=O)C1(O)CCC2C1=CC(=O)OC1 (stereo not given)	355 nM (active)	
C=C(CO)C(=O)O[C@H]1C/C(C)=C/CC/C(CO)=C/[C@H]2OC(=O)C(=C)[C@H]12	inactive	
C=C1[C@@H]2CC[C@@]3(C)[C@H](c4ccoc4)OC(=O)C[C@]13O[C@H]1CC(=O)C(C)(C)[C@H](C(OC(C)=O)C(=O)OC)[C@]12C (stereo not given in full)	inactive	
